Source: ChEMBL document CHEMBL1157539, “Thousands of chemical starting points for antimalarial lead identification” (Nature, 2010)

How the values were obtained:
Assay type in all cases: functional
[1] = tested on: Plasmodium falciparum; assay: GSK_TCMDC: Inhibition of Plasmodium falciparum 3D7 in whole red blood cells, using parasite LDH activity as an index of growth. Test compounds present at 2uM
[2] = tested on: Plasmodium falciparum; assay: GSK_TCMDC: Inhibition of Plasmodium falciparum Dd2 in whole red blood cells, using parasite LDH activity as an index of growth. Test compounds present at 2uM
[3] = tested on: HepG2; assay: GSK_TCMDC: Percent inhibition of human HepG2 cell line. Test compounds present at 10uM.

| SMILES | Inhibition [1] [%] | Inhibition [2] [%] | Inhibition [3] [%] |
| --- | --- | --- | --- |
| COC(=O)C1(NC(=O)c2ccc(-n3nc(C)c(-c4ccccc4)c3N)cc2)CCCC1 | 96 | 81 | 9 |
| COc1ccc(-c2onc(C(F)(F)F)c2-c2cc3ccccc3o2)c(O)c1 | 93 | 15 | 6 |
| CC(CCCCC(=O)Nc1ccc(C(F)(F)F)cc1)NCC(O)c1cccc(Cl)c1 (stereo not drawn) | 99 | 92 | 51 |
| Cl.N=C(N)c1ccc(NC(=O)Cc2nc3cc(C(=N)N)ccc3[nH]2)cc1 | 87 | 81 | 4 |
| CCCCCCCN1CC[C@@H](CCCc2ccnc3ccc(OCC4CCCNC4)cc23)[C@@H](CC)C1.Cl (stereo partly drawn) | 98 | 100 | 99 |
| COc1ccc2c(NN=Cc3cccc(Cl)c3)ccnc2c1 | 100 | 94 | 32 |
| COc1ccc2c(=NN=Cc3ccccc3F)cc(C)[nH]c2c1 | 90 | 12 | 4 |
| O=C(Nc1ccc(C(F)(F)F)cc1)NC1CCN(c2ccnc3ccccc23)CC1.O=C(O)C(F)(F)F | 100 | 62 | 46 |
| COc1ccc(-c2cccc(NC(=O)c3cccc(C#N)c3)c2)cc1CN1CCC(O)CC1.O=C(O)C(F)(F)F | 97 | 13 | 30 |
| Cc1cccc2nc(-c3ccc(-c4cccc(NC(=O)Nc5cccc(C#N)c5)c4)cc3)[nH]c12 | 100 | 86 | 25 |
| COc1ccc(CNC2Cc3ccccc3C2)cc1-c1ccc(S(=O)(=O)NCc2cccnc2)s1.O=C(O)C(F)(F)F | 91 | 18 | 49 |
| COc1ccc(-n2nc(C)c3c2NC(=O)CC3c2ccccc2OCc2ccc(F)cc2)cc1 (stereo not drawn) | 93 | 65 | 53 |
| COc1ccc2nccc([C@@H](O)CN3CCC(NCc4ccc5c(c4)NC(=O)C(C)(C)O5)CC3)c2c1.O=C(O)C(=O)O | 100 | 70 | 6 |
| O=C(Nc1ccc(C(F)(F)F)cc1)N[C@H]1CCN(CCCCCNC(=O)C2CC2c2ccc(Cl)c(Cl)c2)C1 (stereo partly drawn) | 96 | 0 | 41 |
| Cc1ccc(NC(=O)NC2CCN(c3ccnc4cc(Cl)ccc34)CC2)cc1.O=C(O)C(F)(F)F | 100 | 47 | 4 |
| CN(c1ccc(NC(=O)Nc2cc(C(F)(F)F)ccc2F)cc1)c1ccnc(NCCN2CCCC2)n1.O=C(O)C(F)(F)F | 93 | 1 | 94 |
| NC1CCN(c2nc(NCCc3ccc(O)cc3)nc(NCc3ccccc3-c3ccc(C(F)(F)F)cc3)n2)CC1.O=C(O)C(F)(F)F | 100 | 72 | 18 |
| Cc1ccc2c(c1[N+](=O)[O-])N=NCC2Oc1ccccc1 (stereo not drawn) | 91 | 19 | 16 |
| CCCOc1ccccc1-c1nc2[nH]c3c(c2c(=O)[nH]1)CCN(C)C3 | 87 | 70 | 8 |
| CCCCCCCCCc1c(C)[nH]c2ccccc2c1=O | 97 | 96 | 0 |
| O=C(NC1CCCCC1)N(Cc1cccc(-c2ccc(CNC3CCCC3)cc2)c1)C1CCN(Cc2ccccc2)CC1.O=C(O)C(F)(F)F | 98 | 89 | 37 |
| N#Cc1ccc2[nH]cc(-c3cn4cc(SC5CCCC5)ccc4n3)c2c1 | 92 | 21 | 1 |
| CC1CC(NCCCNc2cc(=O)c3ccccc3[nH]2)c2c1cc(Cl)c(Cl)c2Cl (stereo not drawn) | 98 | 70 | 1 |
| Cc1nc(C)c(-c2ccc(S(=O)(=O)c3ccc(Cl)cc3)cc2)c(O)c1Cl | 98 | 96 | 0 |
| Cn1nc(-c2ccc(CNC3CCc4ccccc43)cc2)c2cnc(NCCCN3CCCC3)nc21 (stereo not drawn) | 92 | 22 | 27 |
| COc1ccccc1NC(=O)c1cc(C(=O)c2cc(Cl)ccc2O)cn(-c2ccccc2OC)c1=O | 92 | 31 | 9 |

| SMILES | Inhibition [1] [%] | Inhibition [2] [%] | Inhibition [3] [%] |
| --- | --- | --- | --- |
| Nc1nc(N)c2c(ccc3[nH]ccc32)n1 | 88 | 0 | 58 |
| CC(C)c1ccc(NC(=O)c2ccc(CN3CCCN(Cc4cccc(Cl)c4)CC3)cc2)cc1.O=C(O)C(F)(F)F | 90 | 12 | 45 |
| CC(C)(C)c1ccc(CNC(=O)c2ccc(-c3nc4cc(C(C)(C)C)ccc4[nH]3)cc2)cc1 | 96 | 49 | 21 |
| Cl.Oc1cccc(-c2nc3cc(C4=NC5CCCCC5N4)ccc3[nH]2)c1 (stereo not drawn) | 98 | 97 | 0 |
| CN1CCN(Cc2ccc(-c3ccc4c(Nc5cc(O)c(Cl)cc5F)ccnc4c3)o2)CC1 | 100 | 99 | 2 |
| Cc1ccc(C(=O)Nc2cccc(CN3CCCN(Cc4ccc(O)cc4)CC3)c2)s1.O=C(O)C(F)(F)F | 90 | 23 | 17 |
| O=C(O)C(F)(F)F.c1cnc2ccc(NCc3ccc(-c4ccc(CNC5CCCC5)cc4)cc3)cc2c1 | 97 | 21 | 27 |
| CC(C)NCc1ccc(-c2ccc(NC(=O)c3cccc(C#N)c3)cc2)cc1.O=C(O)C(F)(F)F | 99 | 77 | 40 |
| N#Cc1ccc2[nH]c(-c3cc(-c4cccc(F)c4)cnc3N)nc2c1.O=C(O)C(F)(F)F | 100 | 93 | 46 |
| COc1cc2nc(N3CCC(CNC(=O)c4ccc(-c5ccccc5)cc4)CC3)nc(N)c2cc1OC | 93 | 92 | 11 |
| Cc1n[nH]c2ccc(-c3ccc4nccc(N5CCC(N)CC5)c4c3)cc12.Cl | 100 | 100 | 67 |
| CN(C)CCCN(C)c1cccc2c1nc(-c1cccnc1)n2CCNCc1ccccc1.O=C(O)C(F)(F)F | 89 | 88 | 4 |
| Cc1cc(OCCCN2CCCCC2C)ccc1NC(=O)COc1ccc(Cl)cc1C(=O)c1cc(Cl)cc(C#N)c1 (stereo not drawn) | 91 | 14 | 23 |
| O=C(NCCCCN1CCC(c2ccc3c(c2OCC(O)c2ccc(Cl)cc2)CCCC3)CC1)c1ccc(-c2ccc(C(F)(F)F)cc2)cc1 (stereo not drawn) | 89 | 67 | 100 |
| O=C(Nc1cccc(-c2ccc(CN3CCCC3)cc2)c1)c1ccc(F)cc1.O=C(O)C(F)(F)F | 92 | 9 | 23 |
| CC(=O)O.CCC[C@@H]([C@@H](CC1CCCCC1)C(=O)N[C@H](C(=O)Nc1nccc(N)n1)C(C)(C)C)N(O)C=O | 96 | 82 | 25 |
| CCC1N=C(N)N=C(N)N1OCc1cccc2ccccc12 (stereo not drawn) | 93 | 1 | 66 |
| COc1ccc2nccc([C@@H](O)CN3CCC(NC(=O)/C=C/c4cccc(-c5ccccc5)c4)CC3)c2c1 | 98 | 83 | 12 |
| Cc1ccc2[nH]c(C)cc(=NN=Cc3ccccc3Cl)c2c1 | 100 | 62 | 6 |
| O=C(Nc1cccc(-c2cccc(-c3nc4cc(C(F)(F)F)ccc4[nH]3)c2)c1)c1ccc(=O)[nH]n1 | 100 | 26 | 63 |
| CCN(CC)CCCOc1ccc(Nc2nccc(-c3c(-c4cccc(NC(=O)c5c(F)cccc5F)c4)nn4ccccc34)n2)cc1F | 100 | 99 | 86 |
| CN(C(=O)Cc1ccc(Cl)cc1)C1CCN(CCCCCNC(=O)/C=C/c2ccc(Cl)c(Cl)c2)CC1 | 83 | 16 | 69 |
| Cc1cc(NCCc2cccc(F)c2)nc(NC(=N)Nc2cccc(C(F)(F)F)c2)n1 | 100 | 99 | 42 |
| COc1ccc(C=NN=c2cc[nH]c3ccccc23)c2ccccc12 | 100 | 98 | 27 |
| Cc1cc(NCCC(=O)NCCOc2ccccc2)nc(NCCc2ccccc2)n1.O=C(O)C(F)(F)F | 99 | 9 | 0 |
